Measured values from PubChem BioAssay (NCATS).
Inconclusive results are not listed. Unmarked numbers belong to inactive results. Calls of active or inactive are those of the source. Calls follow the shape of the dose curve; as a rule, active = well fitted inhibition curve with a large enough effect; inconclusive = small, poorly fitted or top-dose-only effect; inactive = flat fitted curve, though single readings scatter.
% is scaled to controls: 0 for no effect and ±100 for the full control effect; potency is read from the fitted curve at half-maximal effect.

These compounds were tested on CRL-7250 (assay: Cytotoxic Profiling of Annotated Libraries Using Quantitative High-Throughput Screening (AID 1296008; also: nearly all actives have a fitted effect of over 60% in size)). Conditions: Five cell lines viability, CellTiter-Glo ATP luminescence, 48-72 h; max response: hits give low values.
Summary of the method: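 Cells exposed to compounds for 48 or 72 hr at 37 degrees Celsius. Viability read as ATP-coupled luminescence with CellTiter-Glo after 10 min at room temperature.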
For `CC(C)c1nnc(-c2ccc(-c3ccccc3)nc2)n1-c1cccc2nonc12`, the max response was -7.02%.
With `CC1COC(Nc2ccc3ncnc(Nc4ccc(OCc5nccs5)c(Cl)c4)c3c2)=N1` (stereo not given) the Potency was 9.2 µM (active).
For `C=C1CN(Cc2ccc(C(=O)Nc3ccccc3N)cc2)C(=O)c2ccccc21`, the Potency was 2.06 µM (active).
With `C[C@]12C=C[C@@]3(CCC4[C@](C)(CO)CCC[C@@]4(C)C3CC1)C2` (stereo not given in full) the max response was -1.08%.
In the case of `COc1cc2nc(N3CCC(N4CCCCC4)CC3)nc(NC3CCCCCC3)c2cc1OC`, the Potency is reported as 16.4 µM (active).
`O=C(O)COCCN1CCN([C@H](c2ccccc2)c2ccc(Cl)cc2)CC1` was tested, and the max response was 2.26%.
In the case of `c1cc(OCCCN2CCCCC2)ccc1CN1CCCCC1`, the max response is reported as -3.26%.
Work on `CC(C(O)/C=C/C(C)(C)O)C1CCC2(C)C3C(=O)C=C4C(CCC(O)C4(C)C)C3(C)CCC12C` (stereo not given) yielded a max response of -0.192%.
In the case of `C=C1C(=O)OC2CC(C)=C(C(C)CCCO)C(O)C12` (stereo not given), the outcome is reported as “inactive”.
In the case of `CC(=O)O[C@@H]1[C@@H](O)[C@H](O[C@H]2CC[C@]34C[C@]35CC[C@]3(C)[C@@H]([C@@]6(C)CC[C@@H](C(C)(C)O)O6)[C@@H](O)C[C@@]3(C)[C@@H]5C[C@H](O[C@@H]3O[C@H](CO)[C@@H](O)[C@H](O)[C@H]3O)[C@H]4C2(C)C)OC[C@H]1O`, the max response is reported as 1.83%.
Work on `CC1CC2OC3(OC2C(C)(C)O)C1C1(C)CCC24CC25CCC(O[C@@H]2OC[C@@H](O)[C@H](O)[C@H]2O)C(C)(C)C5CC=C4C1(C)C3O` (stereo not given in full) yielded a max response of -7.03%.
For `O=C(O)c1ccc(OC2OC(CO)C(O)C(O)C2O)cc1` (stereo not given), the outcome was “inactive”.
In the case of `C[C@H](N)C(=O)N[C@@H](Cc1ccc(O)cc1)C(=O)N1CCC[C@H]1C(=O)NCC(=O)N[C@@H](CCCCN)C(=O)N[C@@H](Cc1ccccc1)C(N)=O`, the outcome is reported as “inactive”.
Compound `CC(C)=CCC[C@](C)(O[C@@H]1O[C@H](CO[C@@H]2O[C@H](CO)[C@@H](O)[C@H](O)[C@H]2O)[C@@H](O)[C@H](O)[C@H]1O)C1CC[C@]2(C)[C@@H]1[C@H](O)CC1[C@@]3(C)CC[C@H](O[C@@H]4O[C@H](CO)[C@@H](O)[C@H](O)[C@H]4O[C@@H]4O[C@H](CO)[C@@H](O)[C@H](O)[C@H]4O)C(C)(C)[C@@H]3CC[C@]12C` (stereo not given in full) has a max response of -3.43%.
Work on `C=C1CC2C(C)(CCC(=O)O)C(C(C)(C)O)CCC2(C)C2C(=O)OC(C)(C(=O)OC)C(=O)C12C` (stereo not given) yielded a max response of -2.01%.
For `CC(=O)c1cc2c(cc1O)OC(C)(C)C=C2`, the outcome was “inactive”.
`COc1ccc(C2(O)c3ccccc3NC(=O)C2O)cc1` (stereo not given) was tested, and the max response was 0.154%.
Work on `C=C[C@H]1[C@H](O[C@@H]2O[C@H](CO)[C@@H](O)[C@H](O)[C@H]2O)OC=C(C(=O)OC)[C@H]1CC(=O)O` yielded a max response of -13.3%.
With `Cc1ccc(-c2ccc3c(ccc4sc5c(c43)NC[C@@H](C)NC5=O)n2)cn1` the outcome was “inactive”.
With `COC(=O)C1=CO[C@@H](O[C@@H]2O[C@H](CO)[C@@H](O)[C@H](O)[C@H]2O)[C@@H]2C(CO)=CC[C@]12O` the max response was -2.05%.
With `C/C=C1\[C@H](OC2OC(COC3OC(CO)C(O)C(O)C3O)C(O)C(O)C2O)OC=C(C(=O)OC)[C@H]1CC(=O)OCCc1ccc(O)cc1` (stereo not given in full) the max response was -3.04%.
With `CO[C@H]1O[C@@H]2O[C@]3(C)CC[C@H]4[C@H](C)CC[C@@H]([C@H]1C)[C@@]24OO3` the max response was -2.96%.
Compound `COc1cc(/C=C/C=O)cc(OC)c1O[C@@H]1O[C@H](CO)[C@@H](O)[C@H](O)[C@H]1O` has a max response of -11.6%.
For `NC(=O)[C@H](O[C@@H]1O[C@H](CO)[C@@H](O)[C@H](O)[C@H]1O)c1ccccc1`, the outcome was “inactive”.
For `Cc1cnc(NC(=O)Nc2cc(Br)c(C)cc2OCC2CNCCO2)cn1` (stereo not given), the Potency was 13 µM (active).
In the case of `C/C=C/C=C/C(O)=C1\C(O)=C(C)C(=O)[C@@]2(C)OC(=O)[C@@](C)(NC(=O)/C=C/C(=O)O)[C@@H]12`, the max response is reported as -29.7%.
Compound `CC[C@H]1OC(=O)[C@](C)(F)C(=O)[C@H](C)[C@@H](O[C@@H]2O[C@H](C)C[C@H](N(C)C)[C@H]2O)[C@](C)(OC)C[C@@H](C)C(=O)[C@@H](C)[C@H]2N(CCCCn3cc(-c4cccc(N)c4)nn3)C(=O)O[C@]12C` has a max response of -0.28%.
In the case of `O=C(O)c1cn(C2CC2)c2cc(N3C[C@@H]4C[C@H]3CN4)c(F)cc2c1=O`, the max response is reported as -3.63%.
In the case of `COCCOc1ccc(N2CCN(CCn3ncc4c3nc(N)n3nc(-c5ccco5)nc43)CC2)cc1`, the outcome is reported as “inactive”.
For `C=C(C(=O)O)C1CC2=C(C)CCCC2(C)C[C@@H]1O` (stereo not given in full), the outcome was “inactive”.
For `C/C(=C\CCC1(C)C2CCC(C2)C1(C)O)C(=O)O` (stereo not given), the outcome was “inactive”.
In the case of `Cc1cc(C)nc(NS(=O)(=O)c2ccc(NC(=S)NC(=O)COc3ccc(Br)cc3Cl)cc2)n1`, the max response is reported as 3.21%.
With `CC1(C)CC[C@]2(C(=O)O[C@@H]3O[C@H](CO)[C@@H](O)[C@H](O)[C@H]3O)CC[C@]3(C)C(=CCC4[C@@]5(C)C[C@@H](O)[C@H](O)[C@](C)(C(=O)O)C5CC[C@]43C)C2C1O` (stereo not given in full) the max response was 2.5%.
With `C[C@@H]1O[C@@H](O[C@H]2[C@H](O[C@H]3[C@H](O)[C@@H](C(=O)O)O[C@@H](O[C@H]4CC[C@@]5(C)C(CC[C@]6(C)C5CC[C@]57OC[C@@]8(CCC(C)(C)CC85)[C@H](O)C[C@]76C)C4(C)C)[C@@H]3O[C@@H]3O[C@H](CO)[C@@H](O[C@@H]4OC[C@@H](O)[C@H](O)[C@H]4O)[C@H](O)[C@H]3O)O[C@H](CO)[C@H](O)[C@@H]2O)[C@H](O)[C@H](O)[C@H]1O` (stereo not given in full) the max response was -4.31%.
`C[C@@H]([C@@H](O)c1ccc(O)cc1)N1CCC(O)(c2ccccc2)CC1` gave a max response of 0.694%.
`CC(=O)OC1C[C@@]2(C)[C@@H](CC[C@@H](C)[C@]23Cc2c(O)cc4c(c2O3)CNC4=O)C(C)(C)[C@@H]1O` (stereo not given in full) gave a max response of 2.93%.
In the case of `C=C[C@@H]1[C@H](O[C@@H]2O[C@H](CO)[C@@H](O)[C@H](O)[C@H]2O)OC=C(C(=O)O)[C@H]1CCOC(=O)/C=C/c1ccc(O)c(O)c1`, the max response is reported as 1.95%.
In the case of `Cn1ncnc1COc1nn2c(-c3cc(F)ccc3F)nnc2cc1C(C)(C)C`, the max response is reported as -15.8%.
`COc1cc(/C=C/C(=O)OC[C@H]2O[C@@](CO)(O[C@H]3O[C@H](CO)[C@@H](O)[C@H](O)[C@H]3O)[C@@H](OC(=O)/C=C/c3ccc(O)c(OC)c3)[C@@H]2O)ccc1O` gave a max response of -25.3%.
In the case of `C/C1=C\CCC(C)CCO[C@@H]2O[C@H](CO[C@@H]3OC[C@H](O)[C@H](O)[C@H]3OC1=O)[C@@H](O)[C@H](O)[C@H]2O` (stereo not given in full), the max response is reported as -2.22%.
